Among all 290,000 compounds or so, about 50 (0.02%) were called active. Only a selection was taken, and actives are over-represented in it overall. Potency and affinity values are given separately. Unmarked numbers belong to inactive results.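 How the source made its calls: active means displacement of at least 50% at 20 µM, with a fluorescence ratio check between 0.3 and a set limit; inactive means the rest.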
target: E3 ubiquitin-protein ligase SIAH1 (Homo sapiens) (UniProt Q8IUQ4); experiment: blockers of Siah-1 interaction with plectin peptide – biochemical, fluorescence polarization, rhodamine-plectin, uHTS, primary screen (AID 1817); settings: Siah-1 / rhodamine-plectin peptide fluorescence polarization; at 20 µM; active compounds read high;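 further: plate controls were Siah plus tracer with DMSO for no effect and tracer alone without Siah for full effect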
Sequence (Q8IUQ4 whole entry, looked up): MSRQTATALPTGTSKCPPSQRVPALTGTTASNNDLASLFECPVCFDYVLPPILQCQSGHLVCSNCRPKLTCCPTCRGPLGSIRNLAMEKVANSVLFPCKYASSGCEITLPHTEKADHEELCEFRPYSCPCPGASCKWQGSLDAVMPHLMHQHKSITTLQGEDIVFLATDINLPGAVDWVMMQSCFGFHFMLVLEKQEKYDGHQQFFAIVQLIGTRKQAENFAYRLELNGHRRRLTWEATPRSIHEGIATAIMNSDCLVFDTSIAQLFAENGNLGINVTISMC

SMILES | displacement
CC(=O)c1ccc(NC(=O)CCNS(=O)(=O)c2ccccc2F)cc1 | -1.6%
NS(=O)(=O)c1ccc(NC(=O)c2ccc(-c3ccccc3)cc2)cc1 | 42.1%
O=C(O)CCNc1cc(N2CCN(C(=O)c3ccco3)CC2)c2noc3c2c1C(=O)c1ccccc1-3 | 63%
Cc1c(C)n(C(=O)CSc2nc3ccccc3[nH]2)c2ccccc12 | 51% (active)
COCCCNc1oc(-c2ccccc2Cl)nc1C#N | -5.3%
CN1C(=O)NC(c2cccc([N+](=O)[O-])c2)C2=C1CCCC2=O (centres undefined) | 3%
O=C(Nc1ccc(S(=O)(=O)Nc2nccs2)cc1)/C(=C/c1ccccc1Cl)NC(=O)c1ccccc1 | 54.4% (active)
CCOC(=O)N1CCN(c2cc(NCCC(=O)O)c3c4c(onc24)-c2ccccc2C3=O)CC1 | 16.7%
CCN(CC)CCOC(=O)c1ccc(N/C=C(/C#N)c2nc(-c3ccc4c(c3)OCO4)cs2)cc1 | 2.3%
CCCN1C(=O)/C(=c2\s/c(=C3\C=Cc4ccccc4N3CC)c(=O)n2-c2ccccc2)SC1=S | -1.6%
CC1=C(C#N)c2nc(N)c(C#N)c(C)c2/C1=C\c1ccc(C)cc1 | -2.8%
O=C1C=C(Nc2ccccc2)c2ccccc2C1=O | 45.4%
Cc1cccc(C(=O)NC(C(=O)Nc2nc(-c3ccccn3)cs2)C(C)C)c1 (centres undefined) | -2.5%
CC(C)(C)c1nnc(N/N=C/c2ccc(Br)cc2)n(N)c1=O | 7.3%
O=C(Nc1ccc(Br)cc1)c1ccc(N2C(=O)C3CC=C(Cl)CC3C2=O)cc1 (centres undefined) | -0.2%
Cc1ccc(O)c(N=Cc2cc(Cc3ccccc3)cc([N+](=O)[O-])c2O)c1 | 22.9%
C=CCc1cccc2cc(C(=O)Nc3ccc(F)cc3)c(=O)oc12 | 5.1%
O=C(/C=C/c1ccc(OCCCF)cc1)NCc1ccc(Cl)cc1 | 33.7%
Nc1c(C(=O)NCc2ccco2)c2nc3ccccc3nc2n1CCc1ccc(F)cc1 | 2.1%
O=c1[nH]c(-c2ccccc2Cl)nc2c1sc(=S)n2-c1ccccc1 | 2.3%
Cc1ccccc1Nc1nc(-c2sc(NC(=O)c3ccccc3)nc2C)cs1 | -5.4%
CCN(CC)C(=O)c1ccc2c(c1[N+](=O)[O-])C(=O)c1ccccc1C2=O | 34.3%
O=C(CSCc1nc2scc(-c3cccs3)c2c(=O)[nH]1)Nc1ccccn1 | -4.4%
O=C(Nc1ccc(S(=O)(=O)N2CCOCC2)cc1)c1ccc(F)cc1 | 10.6%
C=CCNC(=S)Nc1ccc2nc(C)c(C)nc2c1 | 3.4%
COc1ccc(CCn2c(N)c(C(=O)NCc3ccco3)c3nc4ccccc4nc32)cc1OC | -1.3%
CCC(NC(=O)CCc1c(C)c2cc3c(C)c(C)oc3cc2oc1=O)C(=O)N[C@@H](Cc1ccccc1)C(=O)O (some centres undefined) | 34.5%

SMILES | displacement
CCN1C(=C(C#N)C#N)C=Cc2ccccc21 | 8.2%
CC(C)CC(c1nnnn1C(C)C)N1CCN(c2cccc(Cl)c2)CC1 (centres undefined) | -5.9%
COc1ccc(CCC(=O)Nc2ccc(S(=O)(=O)N3CCOCC3)cc2)cc1 | 1.9%
Cc1ccc(NC2=CC(=O)C(=O)c3ccccc32)cc1 | 3.3%
Cc1ccc(N=Cc2sccc2C)cc1C | 1.9%
O=S(=O)(O)c1cccc(N=Nc2c(O)ccc3ccccc23)c1 | -4.3%
CC(C)c1ccccc1NC(=S)N(C)C | -9.8%
CCc1nnc(NC(=O)c2ccc(COc3ccccc3Cl)o2)s1 | 5.6%
O=C(COC(=O)c1ccc2c(c1Cl)C(=O)c1ccccc1C2=O)NC1CCCCC1 | -2.2%
CCOC(=O)N/N=C\c1ccc(OC(=O)c2ccc3c(c2)OCO3)cc1 | 1.3%
O=c1ccc2cc(S(=O)(=O)N3CCN(c4ccc(Cl)cc4)CC3)ccc2o1 | -0.9%
CCOc1ccccc1-c1c2cc(O)c(=O)cc-2oc2cc(O)c(O)cc12 | 61.3% (active)
CC(C)COC(=O)c1ccc2c(c1O)C(=O)c1ccccc1C2=O | 4.6%
CCN(CC)CCOC(=O)c1ccc(N/C=C(/C#N)c2nc(-c3ccc(OC)cc3)cs2)cc1 | 8.3%
Cc1ccc(-n2ncc3c(NNC(=O)c4ccco4)ncnc32)cc1C | 3%
O=C(N/N=C/c1cccnc1)c1ccc2c(c1)OCCO2 | -2.3%
Cc1[nH]c2ccccc2c1C(=O)CSc1nc2ccccc2[nH]1 | -0.5%
COC(=O)c1ccc2c(c1O)C(=O)c1ccccc1C2=O | 71.8% (active)
O=C(COC(=O)c1ccc2c(c1[N+](=O)[O-])C(=O)c1ccccc1C2=O)NC1CC1 | 76.3% (active)
CCCCNC1=CC(=O)C(=O)c2ccccc21 | 60% (active)
O=C(CCC1CCCC1)N1CCN(C(=O)c2ccco2)CC1 | -6%
C/C(=N\OC(=O)Nc1ccccc1)c1cnn(-c2cc(C(F)(F)F)cc(C)n2)c1C | 5.7%
CCN1CCN(c2cc(N3CCN(C(=O)c4ccco4)CC3)c3c4c(onc24)-c2ccccc2C3=O)CC1 | 51.9%
COC(=O)CCSc1nc(N2CCOCC2)c2c(c1C#N)CC(C)(C)OC2 | 1.2%
COc1ccc(C(=O)N2CCC(O)(c3ccc(Cl)cc3)CC2)cc1OC | -8.7%
COc1cc(S(=O)(=O)NC(C)C)ccc1Cl | 3%
CCO/C=C1/C(=O)N(Cc2ccccc2)C(=O)c2ccccc21 | 55.6% (active)

SMILES | displacement
CCCOc1ccc(C(=O)CCC(=O)OCC(=O)Nc2cc(C)on2)cc1 | -2.7%
CCN(CC)CCOC(=O)c1ccc(N/C=C(/C#N)c2nc(-c3cccc(OC)c3)cs2)cc1 | -5.2%
Cc1nc(NC(=S)NC(=O)c2cncc(Br)c2)ccc1Br | -7%
CCCN1C(=O)/C(=C/c2c(NCCCOCC)nc3c(C)cccn3c2=O)SC1=S | -2.4%
Oc1ccccc1/C=N/NC(=S)NC1CC2CC1C1C=CCC21 (centres undefined) | 2.4%
CC(NC(=O)C(=O)c1cn(CC(=O)N2CCOCC2)c2ccccc12)c1ccccc1 (centres undefined) | 1.9%
Nc1ccc(-c2c3ccc(=O)cc-3oc3cc(O)ccc23)cc1C(=O)O | 3%
CCOC(=O)c1ccc(-n2c(O)c(/C=N/NC(=O)C3COc4ccccc4O3)c3ccccc3c2=O)cc1 (centres undefined) | -6%
CCc1nnc(NS(=O)(=O)c2ccc(NC(=S)NC(=O)/C=C/c3ccc(F)cc3)cc2)s1 | 12.9%
CN1CCN(C(=O)c2cn(-c3ccccc3)nc2-c2cccnc2)CC1 | -0.3%
O=C(O)c1nc(-c2ccccc2)n(-c2cccc(C(F)(F)F)c2)n1 | -2.9%
Cc1sc2cc(-c3cccc([N+](=O)[O-])c3)c(-c3cccc([N+](=O)[O-])c3)c[n+]2c1C | 5.1%
C/C(=N\NC(=O)c1nnn(-c2nonc2N)c1CN1CCCCC1)c1ccccc1O | -0.3%
O=C(COC(=O)c1ccc2c(c1Cl)C(=O)c1ccccc1C2=O)NC1CC1 | -3.3%
N#Cc1ccc(NC(=O)CNc2cc(S(=O)(=O)N3CCOCC3)ccc2NCC2CCCO2)cc1 (centres undefined) | -0.4%
CCCCCCOc1ccc(N2C(=O)CC(N3CCN(CCN=CC4=C(O)CC(C)(C)CC4=O)CC3)C2=O)cc1 (centres undefined) | 1.8%
Cc1cccc(N2CCN(C(=O)c3ccc(NC(=O)C4CCCO4)cc3)CC2C)c1 (centres undefined) | 1.8%
Cc1ccc(S(=O)(=O)N2CCN(c3cccc(C)c3)CC2)cc1 | 12.1%
CCCn1c(=C(C#N)C#N)s/c(=C2\C=Cc3ccccc3N2CC)c1=O | 65.1% (active)
COc1ccc(/C=c2\s/c(=C(/C#N)C(=O)NCc3ccco3)n(-c3ccccc3)c2=O)cc1 | 21.4%
COc1cc(OC)c(-c2c3cc(O)c(=O)cc-3oc3cc(O)c(O)cc23)cc1OC | 48%
CCOc1ccc2noc3c2c1C(=O)c1ccccc1-3 | 37.3%
CC(C)N1CCC(N2CCN(C/C=C/c3ccc(F)cc3)CC2CCO)CC1 (centres undefined) | 12%
Oc1ccc(/C=N/Nc2cccc3cccnc23)c(O)c1 | -3.9%
CCOCCCNc1nc2c(C)cccn2c(=O)c1/C=C1\SC(=S)N(CC(C)C)C1=O | -1.2%

Reference: PubChem BioAssay AID1817 (Sanford-Burnham Center for Chemical Genomics, 2009)
